Assay outcomes from PubChem.
An excerpt weighted towards active compounds, which were near 1.7% of everything screened.
PfHsp40 rescue: rescue of PfHsp40-mediated yeast toxicity; AID 504582; S. cerevisiae expressing PfHsp40, growth rescue, ATP luminescence; growth rescue, % at 12.5 µM; 340,000 compounds, 0.68% hits; in the data active = growth rescue above about 28%, passing the limit was not always enough;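 note: yeast W303a lacking pdr1 and pdr3 grown in galactose medium; growth measured after three days at 30 °C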
BJeLR viability: BJeLR cell viability loss. BJeLR (HRASV12) viability, CellTiter-Glo ATP luminescence, 48 h. inhibition, % (test concentration not listed). 300,000 compounds, 0.17% hits; in the data active = inhibition above about 50%
PriA SSB inh: K. pneumoniae PriA-SSBct interaction inhibition. AlphaScreen SSBct-PriA binding, biotinylated peptide. inhibition, % at 33 µM. 430,000 compounds, 0.6% hits; in the data active = inhibition mostly above about 37%, no sharp cut-off; inactive = mostly below about 20%;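 note: plate controls were negative control peptide for no effect and reference peptide for full effect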
PrP 5UTR inh: suppresses PrP 5' UTR mRNA reporter expression | AID 488862 | cell-based PrP 5' UTR mRNA reporter, plate reader | 340,000 compounds, 0.35% hits | inhibition, % (test concentration not listed); in the data active = inhibition above about 52%; note: 0 = median of the neutral control wells
PrPC TRFRET: inhibitors of human cell surface prion protein PrPC. P04156. TR-FRET read-out. inhibition, % at 13.8 µM. 370,000 compounds, 0.43% hits; in the data active = inhibition above about 24%; note: 0% = median of the test wells and 100% = reference compound wells
Yp Topo-I inh: blocks Yersinia pestis topoisomerase I activity. 360,000 compounds, 0.064% hits. Y. pestis Topo-I cleavage product accumulation, plate reader. AID 504884. activity, % at 10 µM; in the data active = activity above about 50%, passing the limit was not always enough
* = called active by the depositor; x = no result given; + = active, no number.

SMILES	PfHsp40 rescue	BJeLR viability	PriA SSB inh	PrP 5UTR inh	PrPC TRFRET	Yp Topo-I inh
CCOc1ccccc1-n1nnnc1SCC(=O)Nc1ccccc1C(=O)O	x	x	0	x	x	x
CC1Cc2c(NC(=O)c3ccc(S(=O)(=O)N(C)C)cc3)nn(C)c2NC1=O (stereo not drawn)	x	x	3	x	x	x
CC1CCN(C(=O)/C(=C\c2ccco2)NC(=O)c2ccccc2)CC1	0	-7	4	-8	-10	3
CCN(CC)c1ccc(C=C2C(=O)NC(=S)NC2=O)cc1	-1	51*	-13	-13	13	1
Cc1cc(NS(=O)(=O)c2ccc(NC(=S)NC(=O)Cc3cccc4ccccc34)cc2)no1	x	x	1	x	x	x
COc1cccc(/C=C2/SC(=S)N(CC(=O)NNC(=O)c3ccccc3O)C2=O)c1	155*	2	-5	-12	-5	-3
COc1ccc(C(=O)NC(=S)NNC(=O)c2ccccc2C)cc1	105*	0	2	-17	-3	3
C/C(=N\NC(=S)NCCc1ccccc1)c1ccc(C)cc1	30*	-6	x	-21	-5	1
COc1cc(-c2nc3ccc(C)cn3c2Nc2ccc3c(c2)OCCO3)ccc1O	0	1	55*	-10	5	-5
COc1cccc(C2C(=C(O)c3cnn(-c4ccccc4)c3C)C(=O)C(=O)N2CCN(C)C)c1OC (stereo not drawn)	x	x	6	x	x	x
N#CC1=C(N)Oc2n[nH]c(-c3ccccn3)c2C1c1c(F)cccc1Cl (stereo not drawn)	-2	0	42*	-8	-5	-6
Cc1ccc(S(=O)(=O)N2CCc3ccc(NC(=O)CC(C)(C)C)cc3C2)cc1	x	x	11	x	x	x
COC(=O)c1ccc(/C=C2\SC(=S)N(CCCC(=O)N3CCOCC3)C2=O)cc1	-2	x	-9	-18	10	4
Nc1nc(-c2ccccn2)nc(N)c1Cc1ccc(Cl)cc1Cl	1	10	54*	-56	12	-3
COc1ccccc1C1(CNC(=O)c2ccc(Br)o2)CCOCC1	x	x	-6	x	x	x
O=C(Nc1nc(-c2ccccn2)cs1)c1ccccc1C(F)(F)F	x	x	88*	x	x	x
Nc1nc2ccc([N+](=O)[O-])c(N)c2s1	-1	-5	55*	0	-26	18
CC1CCN(C2=C(NS(=O)(=O)c3ccccc3)C(=O)c3ccccc3C2=O)CC1	1	6	64*	-16	-24	17
COc1ccc(NC(=O)C(=O)NCC2CCCN2S(=O)(=O)c2ccc(C)cc2)cc1 (stereo not drawn)	1	51*	7	78*	14	29
CN(C)c1ccc(C=NN(Cc2ccccc2)c2ccccc2)cc1	x	x	-3	x	x	x
COc1cccc(C(=O)Nc2ccc3c(c2)N(S(=O)(=O)c2cccs2)CCC3)c1OC	x	x	-13	x	x	x
CCCN1CCCc2cc(CCNS(=O)(=O)CCc3ccc(OC)cc3)ccc21	x	x	60*	x	x	x
COC(=O)C[C@](O)(CCCC(C)(C)O)C(=O)O[C@@H]1C(OC)=C[C@]23CCCN2CCc2cc4c(cc2[C@H]13)OCO4	x	92*	x	x	x	x
Cc1nc(C(=O)Nc2nc(-c3ccccn3)cs2)c(C(C)C)s1	x	x	68*	x	x	x
CCCCCCSc1ccc([C@H]2N[C@@](CC(C)C)(C(=O)OC)[C@H]3C(=O)N(C)C(=O)[C@@H]23)cc1	47*	9	-11	-13	2	29
SMILES	PfHsp40 rescue	BJeLR viability	PriA SSB inh	PrP 5UTR inh	PrPC TRFRET	Yp Topo-I inh
NC(=O)NC(=O)CC1SC(=NN=C2CSC(=O)N2)NC1=O (stereo not drawn)	x	x	74*	x	x	x
Cc1ccc(N2CCCS2(=O)=O)cc1NC(=O)C(=O)NCc1cccs1	x	x	1	x	x	x
CN(C)c1cncc(OC2CCN(C(=O)NCc3cccs3)C2)n1 (stereo not drawn)	x	x	18	x	x	x
OCC12CO[C@@H]3c4ccccc4[C@H](OC1)N32 (stereo partly drawn)	45*	-4	-15	-9	5	0
C#CCOc1cc(C2C3=C(COC3=O)Nc3cc4c(cc32)OCO4)ccc1OC (stereo not drawn)	-2	x	1	29	11	7
COc1ccc(OC)c2sc(NNC(=O)c3ccc(S(=O)(=O)N(C)C)cc3)nc12	x	x	42*	x	x	x
CCCN1CCCc2cc(CCNS(=O)(=O)Cc3ccccc3)ccc21	x	x	94*	x	x	x
CCc1sc(C(=O)Nc2nc(-c3ccccn3)cs2)cc1C	441*	x	13	19	x	-7
COc1ccc(Cl)cc1Nc1nnc(C(C)(C)C)c(=O)[nH]1	x	x	0	x	x	x
CCCCN1C=C(C(=O)c2ccccc2)C(=O)CC1	-2	x	10	4	-1	3
COc1ccc(S(=O)(=O)Nc2ccc3c(c2)-c2nc(C)sc2CC3)c(OC)c1	x	x	-4	x	x	x
CC(C)c1ccc(N(CC(=O)NCc2ccc(F)cc2)C(=O)c2snc(C(N)=O)c2N)cc1	-1	-2	-1	-2	-4	67*
O=C(c1cccc(F)c1)N1CCN(C2CCCCC2)CC1	54*	2	-3	-49	2	-11
S=c1[nH]c2ccccc2nc1N1CCOCC1	x	x	2	x	x	x
COc1ccc(NC(=O)Nc2cnccn2)c(OC)c1	-2	8	-14	-16	3	-9
CCN(CCO)C1CC(=O)N(c2ccccc2C)C1=O (stereo not drawn)	75*	6	-2	-20	x	-3
O=C(CCn1cnc2ccccc2c1=O)Nc1cccc(Cl)c1	0	-1	-2	-9	-1	-7
Cc1ccc(C(=O)NCCn2cc(SC(=N)N)c3ccccc32)cc1	x	x	39*	x	x	x
N#C/C(=C\c1ccc(O)cc1)C(=O)Nc1ccc(Cl)cc1	x	x	6	x	x	x
O=C(CSc1nnc(-c2ccccn2)n1-c1ccccc1)Nc1ccc2c(c1)OCCO2	x	x	x	x	-4	x
Cc1cc2cc(CNC(=O)Cc3ccccc3)ccc2n1C	x	x	26	x	x	x
O=C(COc1ccccc1Cl)Nc1nnc(S(=O)(=O)N2CCCCCC2)s1	-2	5	100*	-21	5	-2
COc1ccc(F)cc1S(=O)(=O)NCc1nc(C)no1	x	x	-11	x	x	x
O=S(=O)(c1ccc(Cl)cc1)N1CCN=C1SCc1cccc(Cl)c1	3	-12	101*	-60	12	39
COc1ccc(-c2nnc(SCC(=O)NCc3cccs3)n2C)cc1	-2	-5	-6	-25	2	-2
SMILES	PfHsp40 rescue	BJeLR viability	PriA SSB inh	PrP 5UTR inh	PrPC TRFRET	Yp Topo-I inh
O=C(CSc1cccc2cccnc12)N/N=C/c1cccc(O)c1	0	-2	+	-1	-16	10
O=C(Nc1ccc(NC(=O)c2ccco2)cc1)c1ccco1	-1	3	6	-23	4	-3
Fc1cccc(Cc2c(-c3ccccc3)nc3ccc(Br)cn23)c1	x	x	x	x	19	x
O=C(CCSc1ccccc1)N1CCN(c2ccccc2)CC1	0	0	-9	-50	4	-11
Cc1ccc(OCC(=O)N/N=C\c2c(C)[nH]n(-c3ccccc3)c2=O)c([N+](=O)[O-])c1	155*	4	x	-6	-2	-10
CC1Cc2ccccc2N1CC(=O)c1c(N)n(Cc2ccccc2)c(=O)n(C)c1=O (stereo not drawn)	0	6	7	-20	2	-14
CCOc1ccccc1CN1CCC(n2nccc2NC(=O)C2CCCC2)CC1	-1	4	5	-14	-5	2
O=C(NCCOc1ccc(-c2ccco2)nn1)C1CCCC1	x	x	-18	x	x	x
COc1ccc(CCNC(=O)NCCc2ccc3c(c2)CCCN3C)cc1	x	x	50*	x	x	x
Nc1ccc(Nc2ccccc2)c(Cl)c1	0	-8	52*	-13	-1	12
